PubChem BioAssay AID1159580 (chemical genetic matrix, 2015)
Hit rate of the full screen: of about 5,500 compounds, about 2,000 (36%) were called active. About 18% were inconclusive and are not listed. Rule as the data show it: active = normalized growth mostly below about 0.91 (no sharp cut-off); inconclusive = no clear call, values can overlap the other calls; inactive = mostly above about 0.92. The list shows a part of the results.

Experiment: chemical genetic growth profiling, strain panel (AID 1159580);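 also: tested at 20 µM; growth read once vehicle control cultures reached saturation at 30 °C; 1 = growth at the plate median or of vehicle wells; lower values mean less growth of the strain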
Settings: growth OD
[1] = S. cerevisiae deletion strains, locus YJR075W, strain HOC1, hits give low values
[2] = S. cerevisiae deletion strains, locus YMR307W, strain GAS1, hits give low values
[3] = S. cerevisiae deletion strains, locus YPL055C, strain LGE1, hits give low values
[4] = S. cerevisiae deletion strains, locus YDL101C, strain DUN1, hits give low values
[5] = S. cerevisiae deletion strains, locus YHR030C, strain SLT2, hits give low values
[6] = S. cerevisiae deletion strains, locus YAR019C, strain CDC15, hits give low values
[7] = S. cerevisiae deletion strains, locus YBL105C, strain PKC1, hits give low values
[8] = S. cerevisiae deletion strains, locus YBR135W, strain CKS1, hits give low values
[9] = S. cerevisiae deletion strains, locus YBR136W, strain MEC1, hits give low values
[10] = S. cerevisiae deletion strains, locus YBR160W, strain CDC28, hits give low values
[11] = S. cerevisiae deletion strains, locus YDL017W, strain CDC7, hits give low values
[12] = S. cerevisiae deletion strains, locus YDL028C, strain MPS1, hits give low values
[13] = S. cerevisiae deletion strains, locus YDL108W, strain KIN28, hits give low values
[14] = S. cerevisiae deletion strains, locus YDL132W, strain cdc53, hits give low values
[15] = S. cerevisiae deletion strains, locus YDL214C, strain PRR2, hits give low values
[16] = S. cerevisiae deletion strains, locus YDR052C, strain DBF4, hits give low values
[17] = S. cerevisiae deletion strains, locus YDR054C, strain cdc34, hits give low values
[18] = S. cerevisiae deletion strains, locus YDR226W, strain ADK1, hits give low values
[19] = S. cerevisiae deletion strains, locus YDR477W, strain SNF1, hits give low values
[20] = S. cerevisiae deletion strains, locus YER123W, strain YCK3, hits give low values
[21] = S. cerevisiae deletion strains, locus YER133W, strain GLC7, hits give low values
[22] = S. cerevisiae deletion strains, locus YFL009W, strain cdc4, hits give low values
[23] = S. cerevisiae deletion strains, locus YFL029C, strain CAK1, hits give low values
[24] = S. cerevisiae deletion strains, locus YFR003C, strain YPI1, hits give low values
[25] = S. cerevisiae deletion strains, locus YFR019W, strain FAB1, hits give low values
[26] = S. cerevisiae deletion strains, locus YFR028C, strain CDC14, hits give low values
[27] = S. cerevisiae deletion strains, locus YGR040W, strain KSS1, hits give low values
[28] = S. cerevisiae deletion strains, locus YGR052W, strain FMP48, hits give low values
[29] = S. cerevisiae deletion strains, locus YGR092W, strain DBF2, hits give low values
[30] = S. cerevisiae deletion strains, locus YHR079C, strain IRE1, hits give low values
[31] = S. cerevisiae deletion strains, locus YHR082C, strain KSP1, hits give low values
[32] = S. cerevisiae deletion strains, locus YHR205W, strain SCH9, hits give low values
[33] = S. cerevisiae deletion strains, locus YIL147C, strain SLN1, hits give low values
[34] = S. cerevisiae deletion strains, locus YJL095W, strain BCK1, hits give low values
[35] = S. cerevisiae deletion strains, locus YJL128C, strain PBS2, hits give low values
[36] = S. cerevisiae deletion strains, locus YJL157C, strain FAR1, hits give low values
[37] = S. cerevisiae deletion strains, locus YJR016C, strain ILV3, hits give low values
[38] = S. cerevisiae deletion strains, locus YJR066W, strain TOR1 (second series), hits give low values
[39] = S. cerevisiae deletion strains, locus YJR066W, strain TOR1, hits give low values
[40] = S. cerevisiae deletion strains, locus YKL048C, strain ELM1, hits give low values
[41] = S. cerevisiae deletion strains, locus YKL067W, strain YNK1, hits give low values
[42] = S. cerevisiae deletion strains, locus YKL101W, strain HSL1, hits give low values
[43] = S. cerevisiae deletion strains, locus YKL193C, strain SDS22, hits give low values
[44] = S. cerevisiae deletion strains, locus YKL203C, strain TOR2, hits give low values
[45] = S. cerevisiae deletion strains, locus YLR113W, strain HOG1, hits give low values
[46] = S. cerevisiae deletion strains, locus YLR133W, strain CKI1, hits give low values
[47] = S. cerevisiae deletion strains, locus YLR403W, strain SFP1, hits give low values
[48] = S. cerevisiae deletion strains, locus YML070W, strain DAK1, hits give low values
[49] = S. cerevisiae deletion strains, locus YMR001C, strain CDC5, hits give low values
[50] = S. cerevisiae deletion strains, locus YMR205C, strain PFK2 (second series), hits give low values
[51] = S. cerevisiae deletion strains, locus YMR277W, strain FCP1, hits give low values
[52] = S. cerevisiae deletion strains, locus YNL006W, strain LST8, hits give low values
[53] = S. cerevisiae deletion strains, locus YNL020C, strain ARK1, hits give low values
[54] = S. cerevisiae deletion strains, locus YNL161W, strain CBK1, hits give low values
[55] = S. cerevisiae deletion strains, locus YNL183C, strain NPR1, hits give low values
[56] = S. cerevisiae deletion strains, locus YNL207W, strain RIO2, hits give low values
[57] = S. cerevisiae deletion strains, locus YNL222W, strain SSU72, hits give low values
[58] = S. cerevisiae deletion strains, locus YNL307C, strain MCK1 (second series), hits give low values
[59] = S. cerevisiae deletion strains, locus YOL078W, strain AVO1, hits give low values
[60] = S. cerevisiae deletion strains, locus YOL136C, strain PFK27, hits give low values
[61] = S. cerevisiae deletion strains, locus YOR061W, strain CKA2, hits give low values
[62] = S. cerevisiae deletion strains, locus YOR119C, strain RIO1, hits give low values
[63] = S. cerevisiae deletion strains, locus YOR231W, strain MKK1, hits give low values
[64] = S. cerevisiae deletion strains, locus YOR329C, strain SCD5, hits give low values
[65] = S. cerevisiae deletion strains, locus YPL031C, strain PHO85, hits give low values
[66] = S. cerevisiae deletion strains, locus YPL153C, strain RAD53, hits give low values
[67] = S. cerevisiae deletion strains, locus YPL204W, strain HRR25, hits give low values
[68] = S. cerevisiae deletion strains, locus YPL209C, strain IPL1, hits give low values
[69] = S. cerevisiae deletion strains, locus YPL256C, strain CLN2, hits give low values
[70] = S. cerevisiae deletion strains, locus YPR025C, strain CCL1, hits give low values
[71] = S. cerevisiae deletion strains, locus YPR106W, strain ISR1, hits give low values
[72] = S. cerevisiae deletion strains, locus YPR111W, strain DBF20, hits give low values
[73] = S. cerevisiae deletion strains, strain NNK1, hits give low values
[74] = S. cerevisiae deletion strains, strain TSCII, hits give low values

Measured: normalized growth

CN(C)c1ccc(/C=C2\C(=O)Nc3ccccc32)cc1
active: S. cerevisiae deletion strains, locus YER002W, strain NOP16, hits give low values 0.877 | S. cerevisiae deletion strains, locus YNL175C, strain NOP13, hits give low values 0.809 | S. cerevisiae deletion strains, locus YNL224C, strain SQS1, hits give low values 0.891 | S. cerevisiae deletion strains, locus YOR083W, strain WHI5 (second series), hits give low values 0.786
inactive: S. cerevisiae deletion strains, locus YAL040C, strain CLN3, hits give low values 0.95 | S. cerevisiae deletion strains, locus YCL061C, strain MRC1 (second series), hits give low values 0.993 | S. cerevisiae deletion strains, locus YDR363W, strain ESC2, hits give low values 0.963 | S. cerevisiae deletion strains, locus YGR229C, strain SMI1, hits give low values 0.93 | [1] 0.972 | [2] 0.984 | S. cerevisiae deletion strains, locus YNL197C, strain WHI3, hits give low values 0.942 | [3] 0.972

Clc1ccc(C=C2c3ccccc3-c3ccccc32)cc1
inactive: S. cerevisiae deletion strains, locus YAL013W, strain DEP1, hits give low values 0.988 | S. cerevisiae deletion strains, locus YBR229C, strain ROT2, hits give low values 0.973 | [4] 0.986 | S. cerevisiae deletion strains, locus YDL134C, strain PPH21, hits give low values 1 | S. cerevisiae deletion strains, locus YDR150W, strain NUM1, hits give low values 0.95 | S. cerevisiae deletion strains, locus YEL061C, strain CIN8, hits give low values 0.99 | S. cerevisiae deletion strains, locus YGR078C, strain PAC10, hits give low values 1 | [5] 0.873 | S. cerevisiae deletion strains, locus YHR087W, strain rtc3, hits give low values 0.986 | S. cerevisiae deletion strains, locus YJL187C, strain SWE1, hits give low values 1 | S. cerevisiae deletion strains, locus YJR043C, strain POL32, hits give low values 0.981 | [1] 0.979 | S. cerevisiae deletion strains, locus YLR039C, strain RIC1, hits give low values 0.967 | S. cerevisiae deletion strains, locus YLR058C, strain SHM2 (second series), hits give low values 0.972 | S. cerevisiae deletion strains, locus YLR085C, strain ARP6, hits give low values 0.996 | S. cerevisiae deletion strains, locus YLR262C, strain YPT6, hits give low values 0.855 | S. cerevisiae deletion strains, locus YML094W, strain GIM5, hits give low values 1.03 | S. cerevisiae deletion strains, locus YMR219W, strain ESC1, hits give low values 0.988 | S. cerevisiae deletion strains, locus YMR263W, strain SAP30, hits give low values 0.983 | [2] 1.03 | S. cerevisiae deletion strains, locus YNL128W, strain TEP1, hits give low values 0.984 | S. cerevisiae deletion strains, locus YNL153C, strain GIM3, hits give low values 0.965 | S. cerevisiae deletion strains, locus YNL298W, strain CLA4 (second series), hits give low values 0.949 | S. cerevisiae deletion strains, locus YNL322C, strain KRE1, hits give low values 1 | S. cerevisiae deletion strains, locus YNR030W, strain Alg12, hits give low values 0.957 | [3] 1.01 | S. cerevisiae deletion strains, locus YPL241C, strain CIN2, hits give low values 0.995 | S. cerevisiae deletion strains, locus YPR135W, strain CTF4, hits give low values 0.855 | S. cerevisiae strains, strain wild type, hits give low values 0.961

O=C1Nc2ccccc2/C1=C\c1cccc([N+](=O)[O-])c1
inactive: [6] 0.974 | [7] 0.967 | [8] 0.974 | [9] 0.972 | [10] 0.979 | [11] 0.97 | [12] 0.971 | [4] 0.97 | [13] 0.968 | [14] 0.962 | [15] 0.983 | [16] 0.97 | [17] 0.957 | [18] 0.969 | [19] 0.971 | [20] 0.985 | [21] 1 | [22] 0.965 | [23] 0.982 | [24] 0.965 | [25] 0.987 | [26] 0.961 | [27] 0.967 | [28] 1.02 | [29] 0.921 | [5] 0.959 | [30] 0.913 | [31] 1.06 | [32] 0.848 | [33] 0.967 | [34] 0.955 | [35] 0.923 | [36] 0.985 | [37] 0.967 | [38] 0.981 | [39] 1.05 | [40] 0.971 | [41] 0.995 | [42] 0.967 | [43] 0.963 | [44] 1.05 | [45] 0.939 | [46] 0.975 | [47] 0.907 | [48] 0.993 | [49] 0.97 | [50] 0.994 | [51] 0.969 | [52] 0.979 | [53] 0.959 | [54] 0.965 | [55] 1.05 | [56] 0.963 | [57] 0.986 | [58] 0.957 | [59] 0.966 | [60] 0.985 | [61] 0.991 | [62] 1.07 | [63] 1.04 | [64] 0.973 | [65] 0.972 | [66] 0.992 | [67] 0.968 | [68] 0.974 | [69] 0.954 | [70] 0.978 | [71] 0.973 | [72] 0.966 | [73] 0.967 | [74] 0.963

CN1C[C@H](C(=O)N[C@]2(C)C[C@@]3(O)C4CCCN4C(=O)[C@H](Cc4ccccc4)N3C2=O)C=C2c3cccc4[nH]cc(c34)C[C@H]21 (stereo partly specified)
inactive: [5] 0.986 | [30] 0.994 | [34] 0.958 | [39] 0.945 | [45] 1 | [55] 0.944 | [63] 0.997 | [69] 0.981

COc1ccc(/C=C2/C(=O)Nc3ccccc32)cc1
active: [6] 0.877 | [7] 0.884 | [8] 0.89 | [11] 0.893 | [4] 0.909 | [13] 0.892 | [14] 0.873 | [16] 0.898 | [18] 0.867 | [22] 0.868 | [24] 0.885 | [26] 0.871 | [5] 0.667 | [33] 0.892 | [37] 0.878 | [43] 0.877 | [45] 0.758 | [47] 0.652 | [49] 0.88 | [51] 0.867 | [52] 0.895 | [54] 0.874 | [56] 0.866 | [59] 0.879 | [64] 0.891 | [68] 0.894 | [69] 0.691 | [71] 0.892 | [73] 0.866 | [74] 0.863
inactive: [9] 0.894 | [10] 0.899 | [12] 0.896 | [15] 0.84 | [17] 0.917 | [19] 0.762 | [20] 0.858 | [21] 0.777 | [23] 0.879 | [25] 0.887 | [27] 0.776 | [28] 0.836 | [29] 0.733 | [30] 0.686 | [31] 0.827 | [32] 0.577 | [34] 0.774 | [35] 0.839 | [36] 0.83 | [38] 0.692 | [39] 0.729 | [40] 0.887 | [41] 0.89 | [42] 0.906 | [44] 0.859 | [46] 0.845 | [48] 0.859 | [50] 0.866 | [53] 0.841 | [55] 0.821 | [57] 0.894 | [58] 0.873 | [60] 0.825 | [61] 0.861 | [62] 0.899 | [63] 0.877 | [65] 0.748 | [66] 0.788 | [67] 0.708 | [70] 0.912 | [72] 0.89
